An excerpt weighted towards active compounds, which were near 19% of everything screened.
TDP1 cell CPT: DT40-hTDP1 cell growth loss with CPT. chicken DT40 Tdp1-/-;hTDP1 cells + 20 nM CPT, ATP luminescence, 48 h. Potency, µM (highest dose often 46.2 µM), without a hit: at the highest dose activity change, negative = growth inhibition, hits mostly inhibitors. hit rate 12% among 420,000. AID 686979; also: potency is read from the fitted curve at half-maximal effect; % is scaled to controls: 0 for no effect and ±100 for the full control effect; nearly all actives have a fitted effect of over 55% in size
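Cell growth measured by CellTiter-Glo luminescence after a minimum 48 h, 37 C compound exposure with 20 nM CPT in Tdp1-knockout DT40 cells stably expressing hTDP1, seeded 400/well; qHTS titration format.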
TGFb inhibitor: TGF-b pathway inhibition; HepG2 CAGA-GFP TGF-b/SMAD3 reporter, GFP fluorescence, 18 h; TGF-beta stimulated, 500 pg/mL final; Potency, µM (top dose mostly 46.1 µM), for the others: at the top dose activity, negative = inhibition, usual class: inhibitors; hit rate 1.2% among 410,000; AID 588855; also: potency is read from the fitted curve at half-maximal effect; % is scaled to controls: 0 for no effect and ±100 for the full control effect; nearly all actives have a fitted effect of over 65% in size
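HEPG2 CAGA-GFP cells (1000/well, DMEM with 1% FBS) were pre-incubated 2 h at 37 degrees C, given compound by pin tool, then stimulated with TGF-beta at 500 pg/mL final for 18 h before per-cell GFP fluorescence imaging.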
IL1B secr inh: inflammasome signaling inhibition, IL-1 beta readout | THP-1 LPS/ATP IL-1B secretion, AlphaLISA, 16 h; active compounds read low | hit rate 4.7% among 360,000 | activity change, % at 57.5 µM; in the data active = activity change below about -50%; inconclusive = mostly about -30% to -49%; also: % is scaled to controls: 0 for no effect and ±100 for the full control effect
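THP-1 cells pretreated 1 hr with compounds (up to 57.5 uM final), then stimulated with LPS (250 ng/mL final) plus ATP (1.25 mM final); secreted IL-1B measured by AlphaLISA after 16 hr, decreased signal indicating inhibition.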
DT40 TDP1 no CPT: qHTS for Inhibitors of human tyrosyl-DNA phosphodiesterase 1 (TDP1): qHTS in cells in absence of CPT; DT40 Tdp1-/- hTDP1 cells, no CPT, ATP luminescence, 48 h; Potency, µM (doses to about 46.2 µM), for the others: top-dose activity change, negative = growth inhibition, actives largely listed as inhibitors; AID 686978, 2013; hit rate 15% among 420,000; also: potency is read from the fitted curve at half-maximal effect; % is scaled to controls: 0 for no effect and ±100 for the full control effect; nearly all actives have a fitted effect of over 55% in size
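Chicken DT40 Tdp1-/- cells complemented with human TDP1, screened without camptothecin (DMSO vehicle only), 400 cells/well. Compounds pin-transferred, cells incubated at 37 °C for at least 48 hr. Growth read as ATP-dependent luminescence (CellTiter-Glo, 30 min at RT).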
TDP1 block: blocks human tyrosyl-DNA phosphodiesterase 1; Q9NUW8; recombinant TDP1, AlphaScreen DNA substrate cleavage; Potency, µM (highest dose often 130 µM), for the others: top-dose activity change, negative = inhibition, actives largely listed as inhibitors; hit rate 0.28% among 350,000; AID 485290; also: potency is read from the fitted curve at half-maximal effect; % is scaled to controls: 0 for no effect and ±100 for the full control effect; nearly all actives have a fitted effect of over 40% in size
Target sequence (Q9NUW8 whole entry, looked up): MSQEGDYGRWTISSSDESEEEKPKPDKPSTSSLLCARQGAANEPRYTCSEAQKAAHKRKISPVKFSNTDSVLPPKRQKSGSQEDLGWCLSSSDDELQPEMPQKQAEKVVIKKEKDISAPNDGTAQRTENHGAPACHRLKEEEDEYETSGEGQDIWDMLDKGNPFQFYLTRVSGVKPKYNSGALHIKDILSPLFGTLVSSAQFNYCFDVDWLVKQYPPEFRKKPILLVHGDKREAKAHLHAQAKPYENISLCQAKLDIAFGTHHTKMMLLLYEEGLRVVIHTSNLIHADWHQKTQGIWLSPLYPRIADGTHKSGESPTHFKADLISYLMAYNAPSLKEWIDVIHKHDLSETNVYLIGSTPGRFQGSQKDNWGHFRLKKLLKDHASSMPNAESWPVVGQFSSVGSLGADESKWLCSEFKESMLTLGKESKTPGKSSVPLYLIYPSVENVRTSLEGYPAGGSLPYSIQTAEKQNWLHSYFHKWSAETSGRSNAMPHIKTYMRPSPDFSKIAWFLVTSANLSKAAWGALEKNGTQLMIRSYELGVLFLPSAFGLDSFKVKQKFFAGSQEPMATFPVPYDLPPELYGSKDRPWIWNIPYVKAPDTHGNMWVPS
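E. coli-derived human Tdp1, 1 nM final. Cpd preinc 15 min RT; substrate 15 nM final, 5 min RT; AS bead mix 10 ug/ml final, 10 min RT. Signal loss = tyrosine-FITC cleavage. No-enzyme wells = max signal.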
HepG2 tox: HepG2 cytotoxicity, counter-screen for TGF-b inhibitors | hit rate 0.76% among 410,000 | Potency, µM (highest dose often 46.1 µM), for the others: at the highest dose activity change, negative = cytotoxicity, usual class: cytotoxic | AID 588856 | HepG2 CAGA-GFP viability, ATP luminescence, 18 h; also: potency is read from the fitted curve at half-maximal effect
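CellTiter-Glo luminescence gave cytotoxicity after 18 hours at 37 degrees C. The cells were HepG2 CAGA-GFP in 1% FBS DMEM, stimulated with 500 pg/mL TGF-beta after compound addition. %Activity was normalised to no-cell wells (complete cell-killing) and DMSO (no toxicity), and curves were fitted and classified.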
* = called active by the depositor; [ ] = dose if it differs, or a comment. Unless noted, calls follow the shape of the dose curve; as a rule, active = well fitted curve in the direction sought with a large enough effect; inconclusive = small, poorly fitted or top-dose-only effect, or another doubt; inactive = no such curve, though single readings can be large; an effect the other way counts as inactive or inconclusive.

`CC1=[N+](C)c2ccc3ccccc3c2C1(C)C` gave TDP1 cell CPT 2.6µM*, TGFb inhibitor 6.3µM*, IL1B secr inh -15, DT40 TDP1 no CPT 2.3µM*, TDP1 block 13% and HepG2 tox -75%.
`O=C(c1cc([N+](=O)[O-])ccc1Cl)N1c2ccccc2Sc2ccccc21` gave TDP1 cell CPT inconclusive, TGFb inhibitor inconclusive, IL1B secr inh inconclusive, DT40 TDP1 no CPT 15µM*, TDP1 block 8% and HepG2 tox -30%.
For CCCNC(=O)c1c(NC(=O)c2ccccc2)sc2c1CCC(C(C)(C)C)C2 (configuration not stated) the results were TDP1 cell CPT 2%, TGFb inhibitor -2%, DT40 TDP1 no CPT -11% and HepG2 tox 3%.
Screening O=C(COC(=O)c1ccc(S(=O)(=O)N2CCCCCC2)cc1)NCc1ccc(Cl)cc1 returned TDP1 cell CPT inconclusive, TGFb inhibitor 4%, IL1B secr inh 5, DT40 TDP1 no CPT 6%, TDP1 block -1% and HepG2 tox 9%.
Cc1cccc(S(=O)(=O)c2cn(Cc3ccccc3)c3cc(N4CCCCC4)c(F)cc3c2=O)c1 was read as TDP1 cell CPT inconclusive, TGFb inhibitor 1%, DT40 TDP1 no CPT inconclusive, TDP1 block 4% and HepG2 tox 1%.
O=C(CCNc1ccc(Cl)c(C(F)(F)F)c1)c1ccco1 was read as TDP1 cell CPT 7.3µM*, TGFb inhibitor 4%, IL1B secr inh -5, DT40 TDP1 no CPT 9.2µM*, TDP1 block 0% and HepG2 tox -67%.
`N#CCCn1c(=O)c(-c2cccs2)nc2cnc(N3CCNCC3)nc21` gave TDP1 cell CPT inconclusive and DT40 TDP1 no CPT 3.7µM*.
`COc1ccc(N2CC(NC(=O)COc3cccc(C)c3)CC2=O)cc1OC` (configuration not stated) gave TDP1 cell CPT -28%, TGFb inhibitor 2%, DT40 TDP1 no CPT 21µM*, TDP1 block 0% and HepG2 tox -6%.
For COc1cc(=O)n2c(c1C(=O)NCc1ccco1)CCN(C(=O)c1ccc(C)c(C)c1)CC2 the results were TDP1 cell CPT -17%[9.04 µM] and DT40 TDP1 no CPT -5%.
`COc1cc(C(=O)NCC(c2cccnc2)N2CCc3ccccc32)cc(OC)c1OC` (configuration not stated) gave TDP1 cell CPT inconclusive, TGFb inhibitor -25%, DT40 TDP1 no CPT 21µM*, TDP1 block 3% and HepG2 tox -30%.
For CC1=CC(=O)C(C(C)C)=C/C1=N\OC(=O)c1cccc2nc(C)oc12 the results were TDP1 cell CPT inconclusive, TGFb inhibitor inconclusive, IL1B secr inh 1, DT40 TDP1 no CPT 21µM*, TDP1 block 2% and HepG2 tox 6%.
`O=c1ccc2cc(S(=O)(=O)Nc3ccc(F)c(Cl)c3)ccc2[nH]1` gave TDP1 cell CPT -2%, TGFb inhibitor 29%, DT40 TDP1 no CPT -26%, TDP1 block 3% and HepG2 tox -10%.
For Cc1cccc(C(=O)Nc2cccc(C(=O)OCc3cc(=O)n4nc(C(C)C)sc4n3)c2)c1 the results were TDP1 cell CPT inconclusive, TGFb inhibitor 19%, DT40 TDP1 no CPT 15µM*, TDP1 block 1% and HepG2 tox -1%.
CC(C)c1ccc(/C=C2\SC(=O)N(CC(=O)NC3CCS(=O)(=O)C3)C2=O)cc1 (configuration not stated) was read as TDP1 cell CPT 23µM*, TGFb inhibitor -12%, IL1B secr inh -30, DT40 TDP1 no CPT 16µM*, TDP1 block -6% and HepG2 tox -30%.
Cc1cc(C)c2c(CC(=O)Nc3c(C(=O)Nc4ccc(Cl)cc4)oc4ccccc34)coc2c1 was read as TDP1 cell CPT inconclusive, TGFb inhibitor 12%, DT40 TDP1 no CPT inconclusive, TDP1 block 4% and HepG2 tox -6%.
For Cc1nc2c(cnn2-c2ccc(Cl)cc2)c(=O)n1-c1ccc(N2CCC(C)CC2)cc1 the results were TDP1 block -3%.
For COc1ccc(OC2C=CC(c3ccccc3)OC2CO)c(C(C)(C)C)c1 (configuration not stated) the results were TDP1 block 5%[21 µM].
`Cn1c(=O)c2c(SCC(=O)Nc3ccc(F)cc3F)nc(C3CCCC3)nc2n(C)c1=O` gave TDP1 cell CPT inconclusive, TGFb inhibitor 1%, DT40 TDP1 no CPT inconclusive, TDP1 block 3% and HepG2 tox 0%.
`N#CCC(=O)Nc1ccc(C(=O)NCc2cccc(Cl)c2)cc1` gave TDP1 cell CPT -6%, TGFb inhibitor -14%, IL1B secr inh 17, DT40 TDP1 no CPT 2% and HepG2 tox 0%.
Oc1ccc2ccccc2c1CNc1ccc2ccccc2c1 was read as TDP1 cell CPT -9%, TGFb inhibitor inconclusive, IL1B secr inh -100*, DT40 TDP1 no CPT inconclusive and HepG2 tox -57%.
For CC(C)CCNC(=O)CN1C(=O)CSc2ccc(S(=O)(=O)N3CCC(C)CC3)cc21 the results were TDP1 cell CPT inconclusive, TGFb inhibitor 0%, DT40 TDP1 no CPT inconclusive, TDP1 block 8% and HepG2 tox -15%.
For CCCNC(=O)C1(C)CCN(Cc2ccc(-c3ccccn3)cc2)C1 (configuration not stated) the results were TDP1 cell CPT inconclusive, TGFb inhibitor 13%, IL1B secr inh -5, DT40 TDP1 no CPT inconclusive and HepG2 tox 2%.
Cc1cc(C(=O)CN2C(=O)CN(C)C2=O)c(C)n1-c1cccc(S(=O)(=O)N2CCOCC2)c1 was read as TDP1 cell CPT -17%, TGFb inhibitor -2%, IL1B secr inh -10, DT40 TDP1 no CPT 4.6µM*, TDP1 block 2% and HepG2 tox -2%.
For O=C1N[C@@H](c2ccccc2)COC(=O)[C@H](Cc2ccc(F)cc2)CC/C=C/C[C@H]1CC(=O)N(CCO)Cc1ccccc1 the results were TDP1 cell CPT 18µM*, TGFb inhibitor inconclusive, IL1B secr inh -29, DT40 TDP1 no CPT 15µM*, TDP1 block 0% and HepG2 tox -1%.
CCOC(=O)CSc1n[nH]c(-c2cccnc2)n1 was read as TDP1 cell CPT 6%, TGFb inhibitor -5%, IL1B secr inh -81*, DT40 TDP1 no CPT -16%, TDP1 block 4% and HepG2 tox -35%.
`Cc1cc2c(cc3c(SCc4ccc(Cl)cc4)nnc(C)n32)o1` gave TDP1 cell CPT inconclusive, TGFb inhibitor inconclusive, DT40 TDP1 no CPT inconclusive, TDP1 block 3% and HepG2 tox -46%.
CN(Cc1ccc(Cl)c(Cl)c1)C(=O)c1cccc(S(=O)(=O)N2CCN(Cc3ccccc3)CC2)c1 was read as TDP1 cell CPT 21µM*, TGFb inhibitor inconclusive, IL1B secr inh inconclusive, DT40 TDP1 no CPT 21µM*, TDP1 block 2% and HepG2 tox -19%.
